For some of these results: Potency and affinity values are given separately. Active and inactive are the calls of the source.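 The calls were made as follows, unless noted: active = signal rise over 3 SD above mean of control wells given weak agonist, in both repeats and first screen; inactive = the rest.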
What was measured:
[1] = tested on: TRPC4 beta (transient receptor potential cation channel C4), mouse; assay: TRPC4 cation channel opening, retest – cell-based, Fluo4 calcium, HEK293 TRPC4beta/mu-opioid, duplicates, 10 µM, confirmation (AID 2426;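 active = fluorescence ratio normalized to control raised more than 50% in primary screen plus both repeat runs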); details: Fluo4 calcium fluorescence, at 10 µM; active compounds read high
[2] = tested on: transient receptor potential cation channel C4 beta (TRPC4), mouse; assay: TRPC4 cation channel opening, second retest – cell-based, second round, Fluo4, HEK293 TRPC4beta/mu-opioid, 1 µM, confirmation (AID 2461;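 active = primary screen active and over 50% activation in each of two duplicate runs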); details: Fluo4 calcium fluorescence, at 1 µM; active compounds read high
[3] = tested on: TRPC4 (transient receptor potential cation channel C4 beta), mouse; assay: potentiation of DAMGO EC20 TRPC4 response – cell-based, second round, Fluo-4, HEK293 TRPC4beta/mu-opioid, 1 µM, confirmation (AID 2554;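 active = primary screen hit whose fluorescence ratio, in both repeats, exceeds the weak agonist control mean by 3 SD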); details: DAMGO EC20, Fluo-4 calcium flux, at 1 µM; active compounds read high
[4] = tested on: TRPC4 beta (transient receptor potential cation channel C4), mouse; assay: potentiation of DAMGO EC20 TRPC4 response – cell-based, Fluo-4, HEK293 TRPC4beta/mu-opioid, confirmation (AID 2555;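 active = primary screen hit whose calcium fluorescence ratio, in both repeats, exceeds the weak agonist control mean by 3 SD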); details: DAMGO EC20, Fluo-4 calcium flux, at 10 µM; active compounds read high
[5] = target: Short transient receptor potential channel 4 (Mus musculus) (UniProt Q9QUQ5); assay: blockers of DAMGO-evoked TRPC4 calcium flux – cell-based, Fluo4, HEK293 TRPC4beta/mu-opioid, confirmation (AID 2636;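 active = calcium signal cut by more than 3 SD below the full-agonist control yet still positive, in both repeats and the earlier primary screen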); details: at 10 µM; active compounds read high
Chain of Short transient receptor potential channel 4 (Mus musculus) (Q9QUQ5 whole entry, looked up): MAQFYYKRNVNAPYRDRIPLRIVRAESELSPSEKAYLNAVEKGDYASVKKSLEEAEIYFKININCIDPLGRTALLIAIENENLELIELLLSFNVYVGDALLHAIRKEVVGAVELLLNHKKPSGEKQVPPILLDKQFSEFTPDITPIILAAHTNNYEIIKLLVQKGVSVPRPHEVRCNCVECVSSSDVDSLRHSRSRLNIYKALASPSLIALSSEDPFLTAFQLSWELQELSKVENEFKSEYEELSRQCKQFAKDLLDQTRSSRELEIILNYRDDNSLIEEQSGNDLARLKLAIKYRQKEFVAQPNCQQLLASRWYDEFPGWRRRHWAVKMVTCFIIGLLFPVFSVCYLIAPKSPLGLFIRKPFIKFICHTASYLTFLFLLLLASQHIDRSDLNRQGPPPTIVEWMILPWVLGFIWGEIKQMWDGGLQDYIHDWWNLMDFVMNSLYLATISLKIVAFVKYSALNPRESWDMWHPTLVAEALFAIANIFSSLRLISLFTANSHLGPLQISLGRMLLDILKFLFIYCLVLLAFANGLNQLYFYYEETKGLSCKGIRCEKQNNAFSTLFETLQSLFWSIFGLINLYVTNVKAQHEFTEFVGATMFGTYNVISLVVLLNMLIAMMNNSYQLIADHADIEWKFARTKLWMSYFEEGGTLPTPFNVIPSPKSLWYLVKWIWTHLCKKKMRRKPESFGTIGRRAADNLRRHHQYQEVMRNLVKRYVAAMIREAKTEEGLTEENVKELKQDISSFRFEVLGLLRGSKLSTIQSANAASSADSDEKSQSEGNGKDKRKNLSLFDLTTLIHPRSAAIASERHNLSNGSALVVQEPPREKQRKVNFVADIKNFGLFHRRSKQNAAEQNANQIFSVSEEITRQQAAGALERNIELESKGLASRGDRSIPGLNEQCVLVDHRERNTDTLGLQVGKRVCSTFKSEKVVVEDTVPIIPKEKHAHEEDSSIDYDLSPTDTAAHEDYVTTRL

[6] = target: Short transient receptor potential channel 4 (Mus musculus) (UniProt Q9QUQ5); assay: blockers of DAMGO-evoked TRPC4 calcium flux – cell-based, second round, Fluo4, HEK293 TRPC4beta/mu-opioid, 1 µM, confirmation (AID 2637;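 active = calcium signal ratio cut to more than 3 SD under the fully stimulated control mean yet still positive, in both repeats and the primary screen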); details: at 1 µM; active compounds read high
[7] = target: Short transient receptor potential channel 4 (Mus musculus) (UniProt Q9QUQ5); assay: calcium entry via TRPC4 opening agents – cell-based, HEK293 TRPC4/mu-opioid, Fluo-4 calcium, dose response (AID 434937;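 active = primary screen activator hit with a dose response curve and TRPC4 channel activation at any tested dose; inactive = no activation, no dose response, or not a primary hit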)
[8] = target: Short transient receptor potential channel 4 (Mus musculus) (UniProt Q9QUQ5); assay: potentiation of DAMGO-evoked TRPC4 calcium signal – cell-based, HEK293 TRPC4/mu-opioid, Fluo-4 calcium, EC20 DAMGO, dose response (AID 434941;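 active = earlier screen potentiator hit that boosts the TRPC4 ion channel at some dose, with a dose response; inactive = no potentiation, no dose response, or not a prior hit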;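 also: calcium entry triggered by an EC20 dose of DAMGO at the co-expressed mu-opioid receptor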)
[9] = target: Short transient receptor potential channel 4 (Mus musculus) (UniProt Q9QUQ5); assay: block of DAMGO-driven TRPC4 calcium entry – cell-based, HEK293 TRPC4/mu-opioid, Fluo-4 calcium, dose response (AID 434942;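 active = primary screen inhibitor hit that blocks the TRPC4 channel at some tested dose, yielding a dose curve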)
[10] = target: Short transient receptor potential channel 6 (Mus musculus) (UniProt Q61143); assay: TRPC6 blockade by TRPC4 inhibitor hits – cell-based, HEK293, membrane potential dye, duplicate, selectivity assay for TRPC4 inhibitor project, confirmation (AID 434948;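 active = active in primary screen and both duplicates, each dropping signal beyond three positive-control SD with fluorescence still positive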); details: HEK293 TRPC6, membrane potential dye fluorescence, at 10 µM, stimulated with maximal-effect acetylcholine; active compounds read high
Chain of Short transient receptor potential channel 6 (Mus musculus) (Q61143 whole entry, looked up): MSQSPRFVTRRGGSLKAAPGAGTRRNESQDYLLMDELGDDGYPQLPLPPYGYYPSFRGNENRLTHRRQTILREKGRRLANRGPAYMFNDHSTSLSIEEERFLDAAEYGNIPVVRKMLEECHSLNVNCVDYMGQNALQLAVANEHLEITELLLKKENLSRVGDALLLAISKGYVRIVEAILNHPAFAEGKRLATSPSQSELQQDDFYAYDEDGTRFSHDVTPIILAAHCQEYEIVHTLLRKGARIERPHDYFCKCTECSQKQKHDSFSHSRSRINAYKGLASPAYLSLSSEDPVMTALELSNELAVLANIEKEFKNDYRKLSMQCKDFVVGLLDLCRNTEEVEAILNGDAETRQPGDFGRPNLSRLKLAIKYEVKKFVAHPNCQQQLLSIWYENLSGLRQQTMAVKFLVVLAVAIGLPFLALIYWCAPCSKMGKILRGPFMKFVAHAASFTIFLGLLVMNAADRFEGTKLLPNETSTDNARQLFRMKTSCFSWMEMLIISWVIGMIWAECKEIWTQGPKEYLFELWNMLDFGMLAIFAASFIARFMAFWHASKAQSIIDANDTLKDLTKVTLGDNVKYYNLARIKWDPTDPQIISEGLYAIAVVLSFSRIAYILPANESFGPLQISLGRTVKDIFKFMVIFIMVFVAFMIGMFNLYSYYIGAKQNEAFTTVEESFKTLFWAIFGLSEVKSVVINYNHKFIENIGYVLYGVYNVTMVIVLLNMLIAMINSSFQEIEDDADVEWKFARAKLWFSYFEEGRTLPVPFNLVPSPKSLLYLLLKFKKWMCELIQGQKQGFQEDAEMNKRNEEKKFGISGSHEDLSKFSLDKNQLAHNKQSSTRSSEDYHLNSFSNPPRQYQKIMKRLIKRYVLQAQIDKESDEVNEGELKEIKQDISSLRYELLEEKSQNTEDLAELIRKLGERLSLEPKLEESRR

[11] = target: Short transient receptor potential channel 6 (Mus musculus) (UniProt Q61143); assay: TRPC6 opening by TRPC4 activator hits – cell-based, HEK293, membrane potential dye, duplicate, selectivity assay for TRPC4 activator project, confirmation (AID 434950;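 active = membrane potential signal rise above negative control mean plus 3 SD in both duplicates, also active in the earlier TRPC4 screen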;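 as to activation: 0% = buffer only wells and 100% = acetylcholine maximal-effect wells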); details: HEK293 TRPC6, membrane potential fluorescence, at 10 µM; activation: active compounds read high; outcome: activation
[12] = target: Short transient receptor potential channel 6 (Mus musculus) (UniProt Q61143); assay: positive modulators of mouse TRPC6 channel – HEK293 cells, membrane potential dye, duplicate, selectivity assay for TRPC4 potentiator project, confirmation (AID 434952;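 active = compound raising the membrane signal above positive-control mean plus 3 SD in both repeats, and a primary screen hit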); details: HEK293 TRPC6, membrane potential dye fluorescence, at 10 µM, maximal acetylcholine added after compound; active compounds read high
[13] = target: Short transient receptor potential channel 4 (Mus musculus) (UniProt Q9QUQ5); assay: calcium flux activators in TRPC4/5HT1a cells, counter-screen for TRPC4 activator project, cell-based, second counter screen, HEK293 TRPC4/5HT1a, Fluo-4 (AID 434977;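 active = calcium signal rise above buffer-control mean plus 5 SD in both duplicates, and also a hit in the primary screen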); details: Fluo-4 calcium flux, at 10 µM; active compounds read high
[14] = serotonin-gated TRPC4 signal block – cell-based, second counter screen, HEK293 TRPC4/5HT1a, Fluo-4, counter-screen for TRPC4 inhibitor project, confirmation (AID 434978;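 active = primary screen active whose calcium signal fell more than 3 SD beyond the full-serotonin control mean in both duplicate plates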;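 also: serotonin given first at submaximal then at maximal dose after compound preincubation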); details: Fluo-4 calcium flux, at 10 µM, serotonin added to trigger calcium flux; active compounds read high
[15] = tested on: TRPC4 (mouse), co-expressed with 5HT1a in HEK293; assay: enhancement of serotonin-evoked TRPC4 response – cell-based, second counter screen, HEK293 TRPC4/5HT1a, Fluo-4, counter-screen for TRPC4 potentiator project, confirmation (AID 434979); details: Fluo-4 calcium flux, at 10 µM, serotonin added at its EC20 dose; active compounds read high
[16] = nonspecific calcium rise without TRPC4 – cell-based, HEK293 mu-opioid receptor line, counter-screen for TRPC4 activator project, confirmation (AID 449723;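 active = hit in primary screen, with calcium signal over 5 SD above buffer well mean in both duplicates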;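 also: counter screen cells carry the mu-opioid receptor alone and lack TRPC4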); details: HEK293 mu-opioid cells, Fluo-4 calcium fluorescence, at 10 µM; active compounds read high
[17] = nonspecific potentiation of DAMGO calcium response – cell-based, HEK293 mu-opioid receptor line, counter-screen for TRPC4 allosteric potentiator project, confirmation (AID 449724;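 active = calcium signal rise more than 3 SD above the low-dose agonist control mean, in both duplicate plates and the primary screen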); details: HEK293 mu-opioid receptor cells, Fluo-4 calcium flux, at 10 µM, compound added before EC20 DAMGO stimulus; active compounds read high

CCN1CCN(c2ccc(NC(=O)CCc3c(C)nc4c(-c5ccc(F)cc5)c(C)nn4c3C)cc2)CC1
inactive: outcome [1] | outcome [2] | outcome [3] | outcome [4] | outcome [5] | outcome [6] | outcome [7] | outcome [8] | outcome [9] | outcome [10] | outcome [11] | outcome [12] | outcome [13] | outcome [14] | outcome [15] | outcome [16] | outcome [17]

O=C(/C=C/c1ccc(Cl)cc1)N(Cc1ccccc1)C1CCS(=O)(=O)C1 (stereo not drawn)
active: potentiation [15] 15.5%
inactive: outcome [1] | outcome [2] | outcome [3] | outcome [4] | outcome [5] | outcome [6] | outcome [7] | outcome [8] | outcome [9] | outcome [10] | outcome [11] | outcome [12] | outcome [13] | outcome [14] | outcome [16] | outcome [17]

CC1CCN(CC(O)COCCC23CC4CC(CC(C4)C2)C3)CC1 (stereo not drawn)
inactive: outcome [1] | outcome [2] | outcome [3] | outcome [4] | outcome [5] | outcome [6] | outcome [7] | outcome [8] | outcome [9] | outcome [10] | outcome [11] | outcome [12] | outcome [13] | outcome [14] | outcome [15] | outcome [16] | outcome [17]

NS(=O)(=O)c1ccc(CCNCc2cc(Br)ccc2OCc2ccccc2)cc1
inactive: outcome [1] | outcome [2] | outcome [3] | outcome [4] | outcome [5] | outcome [6] | outcome [7] | outcome [8] | outcome [9] | outcome [10] | outcome [11] | outcome [12] | outcome [13] | outcome [14] | outcome [15] | outcome [16] | outcome [17]

CCN1CCN(c2c(Cl)cccc2NC(=O)c2cccs2)CC1
active: potentiation [3] 14% | potentiation [15] 20.9%
inactive: outcome [1] | outcome [2] | outcome [4] | outcome [5] | outcome [6] | outcome [7] | outcome [8] | outcome [9] | outcome [10] | outcome [11] | outcome [12] | outcome [13] | outcome [14] | outcome [16] | outcome [17]

CCN(CC)CCNc1ccc(Cl)cc1[N+](=O)[O-]
inactive: outcome [1] | outcome [2] | outcome [4] | outcome [5] | outcome [6] | outcome [7] | outcome [8] | outcome [9] | outcome [10] | outcome [11] | outcome [12] | outcome [13] | outcome [14] | outcome [16] | outcome [17]
active: potentiation [3] 31% | potentiation [15] 17.9%

C/C(=N/Nc1ccnc2cc(Cl)ccc12)c1ccc(N)cc1
inactive: outcome [1] | outcome [2] | outcome [3] | outcome [4] | outcome [5] | outcome [6] | outcome [7] | outcome [8] | outcome [9] | outcome [10] | outcome [11] | outcome [12] | outcome [13] | outcome [14] | outcome [15] | outcome [16] | outcome [17]

Clc1ccc2nc(CN3CCCc4ccccc43)cn2c1
inactive: outcome [1] | outcome [2] | outcome [3] | outcome [5] | outcome [6] | outcome [7] | outcome [8] | outcome [9] | outcome [10] | outcome [11] | outcome [12] | outcome [13] | outcome [14] | outcome [16] | outcome [17]
active: potentiation [4] 12% | potentiation [15] 28%

Cc1ccc(-c2cn(-c3ccccc3)c(SCC(N)=O)n2)cc1C
inactive: outcome [1] | outcome [2] | outcome [4] | outcome [5] | outcome [6] | outcome [7] | outcome [8] | outcome [9] | outcome [10] | outcome [11] | outcome [12] | outcome [13] | outcome [14] | outcome [16]
active: potentiation [3] 29% | potentiation [15] 25.4% | activation [17] 741%

O=C(/C=C/c1ccccc1Cl)N(c1ccccn1)C1CCCCC1
inactive: outcome [1] | outcome [2] | outcome [3] | outcome [4] | outcome [5] | outcome [6] | outcome [7] | outcome [8] | outcome [9] | outcome [10] | outcome [11] | outcome [12] | outcome [13] | outcome [14] | outcome [15] | outcome [16] | outcome [17]

Cc1ccc(S(=O)(=O)Nc2ccc(N=Nc3ccc(O)cc3)cc2)cc1
inactive: outcome [1] | outcome [2] | outcome [3] | outcome [4] | outcome [5] | outcome [6] | outcome [7] | outcome [8] | outcome [9] | outcome [10] | outcome [11] | outcome [12] | outcome [13] | outcome [14] | outcome [15] | outcome [16] | outcome [17]

CCCCN(C)CCNC(=S)Nc1ccc2nc(N3CCN(CC)CC3)cc(C)c2c1
active: potentiation [3] 11% | potentiation [15] 18%
inactive: outcome [1] | outcome [2] | outcome [4] | outcome [5] | outcome [6] | outcome [7] | outcome [8] | outcome [9] | outcome [10] | outcome [11] | outcome [12] | outcome [13] | outcome [14] | outcome [16] | outcome [17]

Cc1nnc(Sc2cc(NCCCO)c([N+](=O)[O-])c3nonc23)s1
active: inhibition [5] 84%
inactive: outcome [1] | outcome [2] | outcome [3] | outcome [4] | outcome [6] | outcome [7] | outcome [8] | outcome [9] | outcome [10] | outcome [11] | outcome [12] | outcome [13] | outcome [14] | outcome [15] | outcome [16] | outcome [17]

Cc1ccc(C2(CCNC(C)c3cccs3)CCOC(C(C)C)C2)cc1 (stereo not drawn)
active: activation [11] 69%
inactive: outcome [1] | outcome [2] | outcome [3] | outcome [4] | outcome [5] | outcome [6] | outcome [7] | outcome [8] | outcome [9] | outcome [10] | outcome [12] | outcome [13] | outcome [14] | outcome [15] | outcome [16] | outcome [17]

From PubChem BioAssay
